# Bioassay records from PubChem BioAssay.
# Most compounds without a hit are left out; they make up all but 2.7% or so of the library.
# KKLEB tox = reduces viability of KKLEB cystic fibrosis airway cells | 0.36% of 360,000 active | KKLEB CF airway cells viability, ATPlite luminescence, overnight; hits give low values; cells stimulated with P. aeruginosa culture filtrate | activity change (cytotoxicity), % at 5 µM;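 active means corrected activity change at or below -50% at 5 µM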
# TRPM1 prom inh = reduces MITF-dependent TRPM1 promoter luciferase signal | SK-MEL-5 TRPM1 promoter luciferase, 24 h | inhibition, % at 12.5 µM | 0.83% of 330,000 active | AID 488899;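 active means mean inhibition across replicates of 60% or more, whatever share of single replicates reaches that level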
# HIF-2a inh = HIF-2a inhibition; 786-0 RCC cells HIF-2a reporter, luciferase luminescence, overnight; inhibition, % at 18.8 µM; 0.72% of 360,000 active; AID 624352;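 active means inhibition of the luminescence signal of 40% or more relative to plate controls, in a single-dose primary screen at 18.75 µM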
# CF NFkB block = blocks PAF-induced NF-kB reporter in cystic fibrosis cells; inhibition, % at 5 µM; AID 588850; 0.86% of 360,000 active; KKLEB NF-kB-GFP reporter, GFP fluorescence overnight;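 active means at least 50% inhibition at 5 µM, scaled per plate between neutral and stimulator controls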;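 further: PAF is a Pseudomonas aeruginosa culture filtrate used as stimulus; plate controls were PAF-stimulated DMSO wells for no effect and unstimulated DMSO wells for full effect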
# Peg3 prom inh = reduces Peg3 promoter-driven luciferase expression in HeLa; HeLa PEG-Prom luciferase reporter, luminescence, overnight; inhibition, % at 20 µM; 1.7% of 360,000 active; AID 588405;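 active means inhibition of at least 50% at 20 µM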
# Shn3 3UTR inh = inhibitors of Schnurri-3 3'UTR reporter in osteoblasts; Clone20 osteoblast Shn3 3'UTR firefly luciferase, 24 h; inhibition, % at 12.5 µM; 0.52% of 360,000 active; AID 588674;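 active means mean inhibition of at least 75% with every replicate also reaching 75%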;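 further: 0% = median of neutral control wells and 100% = pilot-screen positive control compound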
# Starred values were filed as active, the others as inactive; · = no result shown; ! = not active in a repeat.
SMILES,KKLEB tox,TRPM1 prom inh,HIF-2a inh,CF NFkB block,Peg3 prom inh,Shn3 3UTR inh
Cc1ccc(-c2csc(/C(C#N)=C/Nc3ccc4c(c3)OCCO4)n2)cc1,-66*,8,-5,68*,31,3
N/C(=N\OC(=O)c1ccc(Cl)c([N+](=O)[O-])c1)c1ccccc1,0,-16,-20,-10,75*,-73
Cc1cnc(C(=O)OCC(=O)N2c3ccccc3NC(=O)C2(C)C)cn1,-1,-3,18,-7,7,-12
OC[C@@H]1CN(Cc2ccc(-c3ccccc3)cc2)C[C@H](n2cnc3c(NCc4ccc(F)cc4)ncnc32)O1,-14,·,-34,19,33,81*
CCOc1ccc(-c2[nH]ncc2Oc2ccccc2OCC)c(O)c1,-7,15,25,3,55*,23
COc1ccc(-c2c(-c3ccc(O)cc3O)n[nH]c2C(F)(F)F)cc1,0,28,16,-8,0,17
CCCCNC(=O)C[C@@H]1C[C@@]2(C(=O)OCC)CCCC=C2N(CCC2=CCCCC2)C1=O,·,·,-1,·,·,·
C=CCn1c(=O)/c(=C/c2cc(OC)c(OC)c(OC)c2)s/c1=C(/C#N)c1nc2ccccc2n1C,-50*,7,12,5,30,-6
O=C1OCCC1Sc1nnc(-c2ccc(Br)cc2)o1 (stereo unspecified),-9,12,47*,3,28,1
COc1cccc(NC(=S)NC(=O)/C=C/c2ccc(F)cc2)c1,-4,-4,-3,-4,8,-8
COc1ccccc1Nc1nc(NCC(C)C)nc(N)c1[N+](=O)[O-],-14,-10,26,55*,45,-8
CCC(Sc1nc2ccncc2[nH]1)C(=O)Nc1ccc(C)c(Cl)c1 (stereo unspecified),0,14,11,-9,85*,-18
CCc1nc2c(OCc3c(C)noc3C)cccn2c1N(C=O)Cc1ccccc1,-3,·,1,-10,2,-10
NC(c1cccc(F)c1)c1nc(-c2ccc(Cl)cc2)cs1 (stereo unspecified),7,·,-81,-11,-54,-5
O=c1c(-c2ccccc2)cocc1-c1ccccc1,-18,·,-194,34,-242,-23
OC[C@@H]1CN(Cc2ccccc2)C[C@H](n2cnc3c(NCc4ccc(F)cc4)ncnc32)O1,-7,·,-111,14,-101,-50
CN1c2ccccc2C(C)(C)C12C=Nc1c(ccc3ccccc13)O2 (stereo unspecified),5,11,-157,7,-112,-29
Cn1c(CCN2CCCCC2)nc2cc(NC(=O)COc3ccc(Cl)cc3)ccc21,-11,-25,2,-5,20,-20
CC(C)CN(C(=O)COC(=O)c1ccc(Br)cc1)c1c(N)n(Cc2ccccc2)c(=O)[nH]c1=O,21,41,14,-14,63*,4
O=C(Nc1cccc2c1CCCC2)c1cc(C2CCCCN2C(=O)CCCc2ccccc2)on1 (stereo unspecified),17,·,11,-6,4,-2
Cc1ccc(/C=C/C(=O)N2CC(C)CC(C)C2)o1 (stereo unspecified),6,9,39,11,76*,27
COc1cc(C(=O)Oc2cccc(Nc3ncnc4ccccc34)c2)cc(OC)c1OC,6,26,-47,-1,62*,69
CCn1c(=O)c(C(=O)Nc2nc3ccccc3[nH]2)c(O)c2ccccc21,-90*,19,32,89*,22,82
CCCCCCCCCCCCCCCC[n+]1ccc(/C=N/O)cc1,-16,78*,70*,28,104*,58
CC(=O)c1ccc(Nc2nc(C(N)CCc3ccccc3)cs2)cc1 (stereo unspecified),-18,·,9,-6,17,18
SMILES,KKLEB tox,TRPM1 prom inh,HIF-2a inh,CF NFkB block,Peg3 prom inh,Shn3 3UTR inh
COc1ccc(C2c3c(ncn(CCN4CCOCC4)c3=N)Oc3ccc4ccccc4c32)cc1OC (stereo unspecified),-24,5,-16,15,78*,2
Cc1ccc(S(=O)(=O)N2[C@H](CC(=O)c3cccs3)OC[C@@H]2C(C)C)cc1,·,·,-14,·,·,·
CN(C)c1ccc(C(=O)OCc2ccccc2)cc1,-11,-63,-229,-3,-188,-41
c1ccc(Cn2ncc3c(N4CCN(c5ccccc5)CC4)ncnc32)cc1,-11,·,-19,19,35,14
Oc1nc(Nc2cccc(Cl)c2)sc1/C=C1\C=Nc2ccccc21,-4,-2,-108,-7,-10,-19
Cc1ccc(-c2nc3ccccc3[nH]2)cc1NC(=O)c1sc2cc(Cl)ccc2c1Cl,2,-12,-76,-19,83*,-14
COC(=O)Cc1ccc(OC2(C)CCN(Cc3ccccc3)C2)cc1 (stereo unspecified),-2,·,4,0,11,18
Cc1ccc(-c2csc(N3CCN(c4cc5c(cc4Cl)nc(C)n5CCN4CCCCC4)CC3)n2)cc1,-26,-8,1,14,-2,4
CC(C)CN1CCC1(C)C(=O)Nc1cccc(C#N)c1 (stereo unspecified),-8,·,7,8,7,24
CCOc1ccc(-c2[nH]ncc2-c2ccc(Cl)cc2)c(O)c1,-9,5,5,10,55*,-32
CCCCCCc1cc2cc(C(=O)Nc3ccc(OC)cc3)c(=O)oc2cc1O,-57*,9,16,52*,43,18
C[C@H](NC(=O)c1ncn2c1c(=O)[nH]c1ccccc12)c1ccccc1,-5,·,-4,2,-1,-28
COc1ccc(-c2oc3c(c2C(=O)OCCO)C(OCCCO)CCC3)cc1 (stereo unspecified),·,·,4,·,·,·
COC(=O)C1CCC(=O)N1C(c1ccc(OC)cc1)c1cc(OC)c(OC)c(OC)c1 (stereo unspecified),-20,30,28,52*,-26,10
C=CCn1cc(CN2CCC(C(=O)Nc3cccc(-c4cccc(Cl)c4)c3)CC2)c(C)n1,-7,75*,9,15,-109,14
CC(=O)c1cccc(NC(=O)c2cccc3c(-c4cccc(C(N)=O)c4)coc23)c1,-8,·,-173,-70,98*,-2
Clc1ccc(-c2nnc(-c3ccccc3)c(N3CCSCC3)n2)cc1,-15,-23,-33,6,-5,16
